In PubChem BioAssay AID1531 (NMMLSC, 2009):
The whole screen tested about 290,000 compounds, of which about 3,300 (1.1%) were called active. The sample holds actives, similar compounds and a random draw of the others, so the mix is not that of the screen. A number with no mark means an inactive call. No stated cut-off is given here; in the data, active means binding response below about 67% or above about 130%; inconclusive means no clear call, values can overlap the other calls; inactive means in between.

These compounds were tested against Mitogen-activated protein kinase kinase kinase 2 (Homo sapiens) (UniProt Q9Y2U5) (assay: modulators of MEK5 binding to wildtype MEKK2, primary screen, biochemical, multiplex bead flow cytometry, Alexa488-MEK5 (AID 1531)). Settings: Alexa488-MEK5 binding to MEKK2 WT, at 10 µM, actives lie on both sides.

Question: For CCOC(=O)c1ccc2[nH]c3c(c2c1)CCCC3NC=O (stereo unspecified), which binding response (% of control) is on record?
Answer: 97%

Question: Cn1ccc(=Nc2ccc(NC(=O)c3ccc(N=c4ccn(C)c5ccc([N+](=O)[O-])cc45)cc3)cc2)cc1 was tested. Which binding response (% of control) did it give?
Answer: 146% (active)

Question: CCc1nn(CC(=O)N2CCN(CC)CC2)c(=O)c2cccn12 was tested. Which binding response (% of control) did it give?
Answer: 95%

Question: With CCN1C(=O)N[C@@H](CCc2ccccc2)C(C(=O)OC)=C1C as the compound, how does the binding response (% of control) read?
Answer: 94%

Question: COc1cccc(OCC(=O)NNC(=O)c2cnccn2)c1 was tested. Which binding response (% of control) did it give?
Answer: 2% [inhibitor] (active)

Question: For OCC[C@H]1C[C@H](O)[C@@H](O)[C@]2(CCCCO2)O1, which binding response (% of control) is on record?
Answer: 98%

Question: Which binding response (% of control) does the source give for Cc1c(C)c2c(OCC(=O)NCCCO)cc3c(c2oc1=O)CCC(C)(C)O3 here?
Answer: 99%

Question: For CCc1cccc(C)c1NS(=O)(=O)c1cc(Br)cnc1N, which binding response (% of control) is on record?
Answer: 92%

Question: For COC(=O)CN1C(=O)[C@H]2[C@@H](/C=C/c3ccccc3)N3C(=O)CN(Cc4ccccc4)C(=O)[C@@]3(Cc3ccccc3)[C@H]2C1=O, which binding response (% of control) is on record?
Answer: 95%

Question: CCCNC(=O)c1ccc(Cl)c(Cl)c1 was tested. Which binding response (% of control) did it give?
Answer: 101%

Question: Which binding response (% of control) does the source give for N#C/C(=C\c1cccnc1)C(=O)Nc1ccc(SC(F)F)cc1 here?
Answer: 107%

Question: For C=CCOc1cccc(C2C(C(=O)c3ccc(C)o3)=C(O)C(=O)N2CCCn2ccnc2)c1 (stereo unspecified), which binding response (% of control) is on record?
Answer: 98%

Question: With CCN1/C(=C/C(=S)Nc2ccccc2)Sc2ccccc21 as the compound, how does the binding response (% of control) read?
Answer: 87%

Question: For COC(=O)c1[nH]c2cccc(C)c2c1NC(=O)CN1CCCc2ccccc21, which binding response (% of control) is on record?
Answer: 18% [inhibitor] (active)

Question: Which binding response (% of control) does the source give for C=Cn1cc[n+](CC(=O)c2ccc(OC)c(OC)c2)c1 here?
Answer: 96%

Question: With CCOCCCn1c(SCC(=O)Nc2cc(OC)ccc2OC)nc2ccccc2c1=O as the compound, how does the binding response (% of control) read?
Answer: 105%

Question: With Cc1cc(C)c2nc(N(CCN(C)C)C(=O)/C=C/c3cccs3)sc2c1 as the compound, how does the binding response (% of control) read?
Answer: 165% (active)

Question: For CN1C(=O)/C(=C/c2ccc(C(=O)NC3CCCC3)cc2)Oc2ccccc21, which binding response (% of control) is on record?
Answer: 99%

Question: How did the binding response (% of control) turn out when CCOC(=O)c1cc2c(ccn2C)n1CC(=O)N1CCC(C)CC1 was run?
Answer: 110%

Question: For Cc1nn(CC(=O)NCCc2ccccc2)c(=O)c2cc3occc3n12, which binding response (% of control) is on record?
Answer: 111%

Question: CCCC1=Nc2cc(C(=O)NCc3ccco3)ccc2Sc2ccccc21 was tested. Which binding response (% of control) did it give?
Answer: 98%

Question: C=C(C)COc1ccc(-c2ncncc2-c2ccc(OC)cc2)c(O)c1 was tested. Which binding response (% of control) did it give?
Answer: 100%

Question: COc1ccccc1C(=O)NCc1nnc(SC(C)C(=O)Nc2nccs2)n1C (stereo unspecified) was tested. Which binding response (% of control) did it give?
Answer: 105%

Question: How did the binding response (% of control) turn out when Cc1ccc(S(=O)(=O)N2CCN(C(=O)CSc3cc(C)ccc3C)CC2)c(C)c1 was run?
Answer: 104%

Question: Which binding response (% of control) does the source give for COc1ccccc1NC(=S)N1CCN(C(c2ccccc2)c2ccccc2)CC1 here?
Answer: 98%

Question: With CCOc1cc(C)c(S(=O)(=O)NCc2ccccn2)cc1C as the compound, how does the binding response (% of control) read?
Answer: 102%
